Assay outcomes deposited in PubChem BioAssay by National Center for Advancing Translational Sciences (NCATS).
Most compounds without a hit are left out; they make up all but 2.3% or so of the library.
IDH1 R132H inh: inhibitors of human mutant IDH1 R132H. Potency, µM (doses to about 76.6 µM), without a hit: at the highest dose activity change, negative = inhibition, hits mostly inhibitors. IDH1-R132H enzyme, NADPH consumption, diaphorase/resazurin fluorescence. 0.093% of 390,000 active. O75874. AID 602179; note: potency is the fitted concentration of half-maximal effect; % is set by controls: 0 for no effect and ±100 for the full control effect; nearly all actives have a fitted effect of over 65% in size
Target sequence (O75874 whole entry R132H, stated change not applied): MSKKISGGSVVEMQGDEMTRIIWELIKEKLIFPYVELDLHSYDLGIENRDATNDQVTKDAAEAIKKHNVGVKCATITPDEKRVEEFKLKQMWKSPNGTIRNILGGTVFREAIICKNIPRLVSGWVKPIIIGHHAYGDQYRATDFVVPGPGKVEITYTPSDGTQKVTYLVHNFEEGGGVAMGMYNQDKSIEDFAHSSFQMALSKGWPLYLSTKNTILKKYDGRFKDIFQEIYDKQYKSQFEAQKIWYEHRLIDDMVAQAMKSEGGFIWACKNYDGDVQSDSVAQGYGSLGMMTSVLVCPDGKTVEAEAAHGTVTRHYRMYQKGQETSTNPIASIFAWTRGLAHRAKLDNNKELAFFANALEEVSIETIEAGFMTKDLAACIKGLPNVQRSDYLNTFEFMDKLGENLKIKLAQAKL
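IDH1-R132H (0.5 ug/mL) preincubated 30 min with compound, then NADPH (0.016 mM) and alpha-KG (2 mM) added; 80 min at RT, pH 7.5. Remaining NADPH coupled via diaphorase/resazurin to fluorescence (540/590 nm); concentration-response curves normalized to no-enzyme control.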
A549 tox: A549 cytotoxicity, counter-screen for Nrf2 inhibitors; Potency, µM (titrated, usually from 46 µM), for inactives: at the top dose activity change, negative = cytotoxicity, actives largely listed as inhibitors; AID 504648; 0.16% of 390,000 active; A549 ARE-Fluc cells, CellTiter-Fluor viability, 18-24 h; note: potency is the fitted concentration of half-maximal effect; % is set by controls: 0 for no effect and ±100 for the full control effect
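A549 ARE-Fluc cells in 5% FBS OPTI-MEM, 5000 cells/well, rested 2 h then exposed to compounds in concentration-response for 18-24 h at 37 °C. Viability by CellTiter-Fluor fluorescence (Ex 405/Em 525) after 30 min; luciferase luminescence (BugLite, 15 min, RT) read afterwards.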
Anesthetic bind: candidate novel general anesthetic via apoferritin binding; P02791; apoferritin/1-aminoanthracene competitive binding, fluorescence; AID 485281; Potency, µM (highest dose often 77.5 µM), inactives show at the highest dose activity change, negative = displacement, most hits filed as inhibitors; 0.074% of 350,000 active; note: potency is the fitted concentration of half-maximal effect; % is set by controls: 0 for no effect and ±100 for the full control effect; nearly all actives have a fitted effect of over 20% in size
Target sequence (P02791 2-175 limits assumed): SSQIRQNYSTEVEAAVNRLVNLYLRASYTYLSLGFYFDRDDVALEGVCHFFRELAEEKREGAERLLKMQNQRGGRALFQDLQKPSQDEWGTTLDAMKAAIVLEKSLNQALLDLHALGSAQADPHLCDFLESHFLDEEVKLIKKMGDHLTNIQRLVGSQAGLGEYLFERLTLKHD
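Concentration-response curves derived by four-parameter Hill fitting of normalized fluorescence, where compounds displaced 1-AMA from 10 uM horse apoferritin following a brief 10 min room-temperature incubation; propofol titration acted as positive control.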
Giardia killer: kills Giardia lamblia | activity change, % at 7.66 µM, hits read low | AID 540267 | 0.15% of 340,000 active | Giardia lamblia trophozoite viability; in the data active = activity change below about -80%; inconclusive = between about -30% and that limit;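 note: parasites exposed to compound for two days anaerobically before the ATP read; % is set by controls: 0 for no effect and ±100 for the full control effect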
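Trophozoite viability was measured as ATP-dependent luminescence, read 15-30 min after reagent addition. Before that, parasites at 100 cells/well were exposed to compounds for 48 h, anaerobically, at 37 deg C.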
Nrf2 ARE act: Nrf2 pathway activation; 0.31% of 410,000 active; Potency, µM (doses to about 46.1 µM), inactives show top-dose activation, most hits filed as activators; AREc32 ARE-luciferase reporter (MCF7-derived line), luminescence, 24 h; AID 624171; note: potency is the fitted concentration of half-maximal effect; % of control where 0% means no effect; nearly all actives have a fitted effect of over 65% in size
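Luciferase luminescence (Steady-Glo, 30 min at room temperature) served as the read-out of ARE activation in AREc32 cells treated with compounds for 24 hr at 37 deg C.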
Nrf2 inh: Nrf2 pathway inhibition. A549 ARE-Fluc reporter, luciferase luminescence, 18-24 h. Potency, µM (doses to about 46 µM), for the others: at the highest dose activity change, negative = inhibition, most hits filed as inhibitors. 2.1% of 360,000 active. AID 504444; note: potency is the fitted concentration of half-maximal effect; % is set by controls: 0 for no effect and ±100 for the full control effect; nearly all actives have a fitted effect of over 60% in size
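A549 ARE_Fluc cells, 5000/well, 5% FBS OPTI-MEM; compounds in dose-response, 18-24 h at 37 °C/5% CO2; CellTiter-Fluor viability read (Ex 405/Em 525), then BugLite luciferase luminescence = Nrf2 activity.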
The depositor's hits bear a star; ? = inconclusive; nt = not tested or not shown. Unless noted, calls come from the whole dose curve; as a rule, active = well fitted curve in the direction sought with a large enough effect; inconclusive = small, poorly fitted or top-dose-only effect, or another doubt; inactive = no such curve, though single readings can be large; an effect the other way counts as inactive or inconclusive.

SMILES | IDH1 R132H inh | A549 tox | Anesthetic bind | Giardia killer | Nrf2 ARE act | Nrf2 inh
CCN1CCN(C(C(=O)NC2CCCCC2)c2cc3ccccc3o2)CC1 (configuration not stated) | nt | nt | nt | nt | 0.5% | nt
Cc1nc(C)c(-c2ccc(SCC(=O)Nc3ccc(F)cc3F)nn2)s1 | 6.4% | -25.2% | -10.0% | 3.1 | -0.5% | 20.6µM*
COC(=O)c1scc(C)c1NC(=O)c1ccccc1F | -9.6% | 2.4% | -6.6% | 7.6 | 12.6µM* | ?
CC[C@H](C)[C@H](NC(=O)[C@H](CCC(=O)O)NC(=O)[C@H](CC(N)=O)NC(=O)[C@@H](N)[C@@H](C)O)C(=O)N[C@H](C(=O)N[C@@H](CCC(=O)O)C(=O)N[C@@H](CCC(=O)O)C(=O)N[C@@H](CCC(N)=O)C(=O)N[C@@H](Cc1ccc(O)cc1)C(=O)N[C@H](C(=O)N1CCC[C@H]1C(=O)N[C@@H](CCC(N)=O)C(=O)N[C@@H](CO)C(=O)N[C@@H](CC(C)C)C(=O)N[C@@H](C)C(=O)N[C@H](C(=O)N[C@@H](CC(C)C)C(=O)N[C@@H](CCC(=O)O)C(=O)N[C@@H](CO)C(=O)N[C@H](C(=O)N[C@@H](Cc1ccccc1)C(=O)N[C@@H](CCC(N)=O)C(=O)N[C@@H](CCC(=O)O)C(=O)N[C@@H](CC(C)C)C(=O)NCC(=O)N[C@@H](CCCCN)C(=O)N[C@@H](CC(C)C)C(=O)N[C@H](C(=O)NCC(=O)N1CCC[C@H]1C(=O)N[C@@H](CC(N)=O)C(=O)N[C@@H](CO)C(=O)N[C@@H](CCC(N)=O)C(=O)O)[C@@H](C)O)C(C)C)[C@@H](C)O)[C@@H](C)O)C(C)C | nt | nt | -3.5% | nt | nt | nt
O=[N+]([O-])c1ccccc1NCc1ccc(O)c2ncccc12 | nt | ? | nt | nt | nt | 6.51µM*
COc1ccccc1CNc1ncc(-c2ccc(F)cc2)n1C | 8.8% | -1.0% | -5.1% | 20.4 | 0.3% | -5.2%
CCOC(=O)Cc1nnc(NC(=O)Nc2ccccc2)s1 | 2.5% | -3.5% | -15.5% | 4.0 | 7.4% | 12.7%
COc1ccc2c(Sc3ccccc3)c(C(=O)NCC(C)c3ccccc3)[nH]c2c1 (configuration not stated) | 23.8% | 14.0% | -13.5% | nt | 0.1% | 11.9%
CC1C/C(=C/c2ccco2)C(=O)/C(=C/c2ccco2)C1 (configuration not stated) | nt | nt | -23.7% | nt | nt | nt
COc1ccc([C@H]2C[C@@H](n3cc(-c4ccc(F)cc4)nn3)[C@H](O)CN2C(=O)C2CCCCC2)cc1 | 1.1% | nt | nt | nt | 2.5% | nt
N/C(=N\OC(=O)c1cccs1)c1cccc(Br)c1 | -3.9% | -0.6% | -18.4% | 11.4 | 11.2µM* | ?
CCN1C(=O)Nc2cccc3cccc1c23 | 4.2% | 1.9% | nt | -1.1 | ? | 8.2µM*
Clc1cccc(-n2cc(-c3ccccc3)c3c(N4CCCCC4)ncnc32)c1 | -11.9% | 10.5% | -12.6% | nt | 0.0% | nt
O=C(CSc1ccc(Cl)cc1)N/N=C/c1ccc([N+](=O)[O-])o1 | 33.4% | ? | ? | -94.6* | 5.1% | 23.1µM*
Cc1sc2ncnc(N3CCC(C(=O)Nc4cc(S(C)(=O)=O)ccc4Cl)CC3)c2c1C | 0.0% | -11.5% | nt | 21.6 | -0.3% | 18.4µM*
Oc1c(C(c2ccccc2F)N2CCOCC2)sc2nc(-c3ccco3)nn12 (configuration not stated) | 8.6% | -12.8% | -16.7% | nt | 3.4% | nt
C/C=C1\COC(C(=O)NCCN2CCOCC2)(C(F)(F)F)C=C1C=C(C)C (configuration not stated) | nt | -15.2% | -9.1% | 17.0 | nt | ?
COc1ccc(/C(N)=N/OC(=O)c2cccs2)cc1OC | 7.0% | -11.7% | 7.2% | 12.2 | ? | ?
COc1ccc(-c2cc(=O)oc3c4c(ccc23)OCN(Cc2ccccc2)C4)cc1 | 0.0% | 3.4% | 160.0% | nt | 6.0% | 16.7%
Cc1cccc(-n2ncc3c2CCCC3NC(=O)c2ccncc2)c1C (configuration not stated) | 3.7% | nt | nt | nt | -0.4% | nt
CCOC(=O)c1[nH]c(C)c(CCC(=O)NC(C)c2ccccc2)c1C (configuration not stated) | -6.3% | 5.8% | -1.5% | nt | 0.1% | nt
Cc1ccc(CN2CCCn3nc(C(=O)NCc4ccc(N(C)C)cc4)cc3C2=O)cc1 | -1.5% | -5.5% | -14.0% | nt | -0.3% | nt
COc1ccc(-c2nnc(NC(=O)c3ccc(S(=O)(=O)N4COCC4(C)C)cc3)o2)cc1 | 0.0% | -20.8% | -21.1% | -5.0 | -0.1% | 18.4µM*
CC(/C=N/n1cnnc1)=C\c1ccco1 | 0.0% | -1.4% | -3.5% | -0.4 | 11.2µM* | 11.7%
C=CCn1c(COc2ccccc2)nc2ccccc21 | -3.1% | 1.1% | 70.8µM* | -0.2 | 4.3% | 8.4%
SMILES | IDH1 R132H inh | A549 tox | Anesthetic bind | Giardia killer | Nrf2 ARE act | Nrf2 inh
O=S(=O)(c1cccs1)N1CCN(c2ccnc3cc(Cl)ccc23)CC1 | 5.9% | ? | 9.4% | -0.2 | 0.1% | ?
COC(=O)/C=C1/S/C(=N/N=C/c2ccco2)NC1=O | 3.3% | -19.8% | -4.3% | 2.7 | 10µM* | -5.0%
CC(=O)N1c2ccc3ccccc3c2C2C=CCC2C1c1ccc(Br)cc1 (configuration not stated) | nt | nt | 140.1% | nt | nt | nt
CN(C)CCNC(=O)c1cccc2nc3cccc(F)c3nc12 | 13.4% | 10.3µM* | nt | -2.7 | -0.4% | 4.61µM*
COc1ccc(/C=N/NC(=O)c2ccc(N(C)S(=O)(=O)c3ccccc3)cc2)cc1 | 3.2% | -16.1% | -7.8% | -12.2 | 3.9% | 25.9µM*
Cc1cccc(C)c1NC(=O)N1CCN(c2nc3ccccc3s2)CC1 | -3.8% | -18.0% | -17.6% | 11.2 | 0.6% | 4.61µM*
Cc1nc([N+](=O)[O-])c(Br)n1Cc1ccccc1 | -1.3% | -7.5% | -4.3% | -5.2 | 10µM* | ?
C[C@H]1O[C@@H](n2cnc3c(N)ncnc32)C[C@@H]1OP(=O)(O)OP(=O)(O)OP(=O)(O)O | nt | nt | 1.0% | nt | nt | nt
O=S(=O)(c1ccc2c(c1)OCCO2)N1CCN(S(=O)(=O)c2ccccc2F)CC1 | nt | -6.2% | nt | nt | nt | -8.4%
Cc1ccc(S(=O)(=O)N2CCCN(c3nc(-c4cccs4)nc4ccccc34)CC2)cc1 | nt | -12.0% | nt | 1.2 | nt | -19.4%
Cc1c(/C=N/NC(=O)c2ccccc2O)c2ccccn2c1C(=O)c1ccc(F)cc1 | 2.1% | 18.4µM* | -2.8% | ? | 2.9% | 20.6µM*
CC(=O)c1cccc(NC(=O)c2oc(=O)c3ccccc3c2-c2ccccc2)c1 | 17.1% | 5.9% | -1.5% | nt | 4.2% | nt
O=[N+]([O-])c1ccc(/C=N/Nc2nc(N3CCCCC3)nc(N3CCCCC3)n2)o1 | 4.9% | ? | -15.2% | -84.4* | 6.0% | 18.4µM*
CC1(O)c2ccccc2C(=O)N1CCc1ccccc1F (configuration not stated) | 5.4% | 3.9% | ? | -4.1 | 7.08µM* | ?
O=C(c1ccccc1F)N1CCN(c2cccc(C(F)(F)F)c2)CC1 | 3.4% | ? | ? | -7.9 | -0.6% | 18.4µM*
CC(=O)Nc1ccc(C=NNc2nnc(NN=Cc3ccc(NC(C)=O)cc3)c3ccccc23)cc1 | -1.1% | -6.2% | nt | 24.8 | 3.2% | 18.4µM*
NS(=O)(=O)c1ccc(Cc2ncc(C(F)(F)F)cc2Cl)s1 | 0.8% | ? | ? | -5.4 | 11.6% | 20.6µM*
CCNS(=O)(=O)c1ccc(CCC(=O)N2CCN(c3ccccc3)CC2)cc1 | -4.9% | -8.0% | -11.0% | 0.2 | 2.8% | ?
COc1cc2oc3ccccc3c(=O)c2cc1OC | 18.9% | -1.2% | 97.9% | 13.5 | 10µM* | 6.8%
